C diff HTS: blocks growth of Clostridium difficile; Clostridium difficile clinical isolate growth, OD600, 24 h; hits give low values; growth activity, negative = inhibition, % at 16 µg/mL (by protocol); 86,000 tested, 0.25% active;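 active means mean growth activity at or below -80% and every replicate also at or below -80%; inconclusive means mean at or below -80% but some replicate above -80%; inactive means mean growth activity above -80%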;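 further: 0% = DMSO wells and -100% = levofloxacin 16 µg/mL wells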
Pf Dd2 growth: inhibitors of Plasmodium falciparum Dd2 growth. activity change, % at 10 µM. AID 1159554. P. falciparum Dd2 growth, SYBR Green, 72 h; hits give low values. 94,000 tested, 2.3% active; in the data active means activity change below about -80%; inconclusive means no clear call, values can overlap the other calls
Active calls of the source: *; ? = inconclusive; / = no result given; ! = repeats disagree. Shown are actives, neighbours in structure and some others; about 2.4% of the full set was active somewhere.

SMILES | C diff HTS | Pf Dd2 growth
COc1ccc(S(=O)(=O)N(C)C[C@@H]2OCCCC[C@@H](C)Oc3ccc(NC(=O)Nc4ccc5c(c4)OCO5)cc3C(=O)N([C@@H](C)CO)C[C@H]2C)cc1 | 0 | -82*
C[C@H]1CN([C@@H](C)CO)C(=O)c2cccc(NC(=O)Nc3ccccc3)c2O[C@@H]1CN(C)Cc1ccc(Cl)c(Cl)c1 | 0 | -28
O=S(=O)(N[C@@H]1CC[C@@H](CCn2cc(-c3cccnc3)nn2)O[C@@H]1CO)c1ccc(F)cc1 | 2 | -11
Cc1noc(C)c1S(=O)(=O)Nc1ccc2c(c1)C(=O)N([C@@H](C)CO)C[C@@H](C)[C@@H](CN(C)CC1CC1)OCCCC[C@@H](C)O2 | -3 | -37
COc1ccc(C#Cc2ccc3c(c2)[C@@H]2[C@@H](CCN2C(=O)C2CC2)[C@@H](CO)N3)cc1 | -4 | -48
C[C@@H]1CN([C@@H](C)CO)C(=O)c2cc(NC(=O)Nc3ccc(F)cc3)ccc2O[C@@H](C)CCCCO[C@@H]1CN(C)C(=O)Nc1ccc2c(c1)OCO2 | 3 | -89*
CCS(=O)(=O)N1CC2(CN(Cc3ccccc3F)[C@@H](CO)c3[nH]c4cc(OC)ccc4c32)C1 | -1 | -87*
C[C@H](CO)N1C[C@H](C)[C@H](CN(C)S(=O)(=O)c2cccs2)OCCCC[C@H](C)Oc2ccc(NC(=O)Nc3ccc(F)cc3)cc2C1=O | -9 | -28
C[C@@H]1CN([C@H](C)CO)C(=O)c2cc(NC(=O)C3CCCCC3)ccc2O[C@@H](C)CCCCO[C@@H]1CN(C)Cc1ccc(Cl)c(Cl)c1 | 4 | -39
CCCC(=O)Nc1ccc2c(c1)OC[C@@H](C)N(C(=O)C1CCCC1)C[C@H](C)[C@H](OC)CN(C)C2=O | / | -14
CCCN(C)C[C@H]1OCCCC[C@@H](C)Oc2ccc(NS(=O)(=O)c3ccc(Cl)cc3)cc2C(=O)N([C@H](C)CO)C[C@@H]1C | -3 | -14
C[C@H]1CN([C@@H](C)CO)C(=O)c2cccc(NC(=O)CCCCCC(=O)Nc3ccccc3N)c2O[C@@H]1CN(C)S(=O)(=O)c1ccc(F)cc1 | 0 | -31
O=C(C[C@@H]1CC[C@@H]2[C@H](COC[C@H](O)CN2S(=O)(=O)c2ccccc2)O1)NCc1ccc(-c2ccccc2)cc1 | 45 | -41
C[C@H]1CCCCO[C@H](CN(C)C(=O)Nc2ccc(C(F)(F)F)cc2)[C@@H](C)CN([C@@H](C)CO)C(=O)c2cc(NC(=O)NC3CCCCC3)ccc2O1 | -4 | -87*
COc1ccc(CNC(=O)C[C@@H]2C[C@H]3c4cc(NC(=O)NC5CCCC5)ccc4O[C@H]3[C@@H](CO)O2)cc1 | -5 | 7
Cn1cnc(S(=O)(=O)N[C@H]2CC[C@H](CC(=O)Nc3ccc(-c4ccccc4)cc3)O[C@H]2CO)c1 | -4 | -51
C[C@@H]1CN([C@@H](C)CO)C(=O)c2cc(NC(=O)C3CCCCC3)ccc2O[C@@H]1CN(C)Cc1ccc(C(=O)Nc2ccccc2N)cc1 | -1 | -89*
CC(=O)N(C)C[C@@H]1Oc2cc(-c3ccccc3C)ccc2S(=O)(=O)N([C@H](C)CO)C[C@H]1C | 22 | -2
COc1ccc(C#Cc2ccc([C@H]3[C@@H](CO)N4CCCCN(C(=O)Nc5ccccc5F)C[C@H]34)cc2)cc1 | 16 | -77
CCC(=O)N1C[C@@H](C)[C@@H](OC)CN(C)C(=O)c2cc(NC(=O)C3CCOCC3)ccc2OC[C@@H]1C | / | 9
C[C@@H]1CN([C@H](C)CO)S(=O)(=O)c2ccc(C#C[C@@H](C)O)cc2O[C@H]1CN(C)C(=O)Nc1ccccc1 | -2 | -92*
Fc1cccc(-c2ccc(C3[C@@H]4CN(Cc5cncnc5)C[C@H]3N4)cc2)c1 (stereo not given in full) | 3 | -86*!
CC(C)NC(=O)Nc1ccc2c(c1)C(=O)N([C@H](C)CO)C[C@H](C)[C@H](CN(C)Cc1ccc(C(=O)Nc3ccccc3N)cc1)OCCCC[C@@H](C)O2 | 4 | ?
COc1ccc2c3c(n(C)c2c1)[C@@H](CO)N(CC1CCCCC1)CC31CCN(C(C)=O)CC1 | 12 | -26
Cc1ccc(S(=O)(=O)N(C)C[C@H]2Oc3c(NC(=O)CCCCCC(=O)Nc4ccccc4N)cccc3C(=O)N([C@H](C)CO)C[C@@H]2C)cc1 | -4 | -65
SMILES | C diff HTS | Pf Dd2 growth
COc1ccc2c3c([nH]c2c1)[C@H](CO)N(Cc1nccs1)CC31CN(C(=O)C2CCC2)C1 | 2 | -18
Cc1ccc(S(=O)(=O)Nc2ccc3c(c2)C(=O)N([C@@H](C)CO)C[C@H](C)[C@@H](CN(C)S(=O)(=O)c2ccccc2)OCCCC[C@H](C)O3)cc1 | -7 | -64
CN1C(=O)c2cc(NC(=O)C3CC3)ccc2OC[C@H]2O[C@@H](CC(=O)NCC3CCCCC3)CC[C@H]21 | 2 | 3
C[C@@H]1CN([C@H](C)CO)C(=O)c2cc(NC(=O)NC3CCCCC3)ccc2O[C@@H](C)CCCCO[C@H]1CN(C)Cc1ccc(C(F)(F)F)cc1 | 3 | -94*
O=C(C1CCCC1)N1CC2(C1)[C@@H](c1ccccc1)[C@H](CO)N2Cc1ccc(Cl)cc1 | 9 | -85*
COc1ccc2c3c(n(C)c2c1)[C@@H](CO)N(S(C)(=O)=O)CC31CCN(CC2CCCC2)CC1 | -3 | -47
Cc1ccc(S(=O)(=O)Nc2ccc3c(c2)C(=O)N([C@H](C)CO)C[C@@H](C)[C@H](CN(C)Cc2ccc(C(F)(F)F)cc2)OCCCC[C@@H](C)O3)cc1 | 48 | -73
COc1ccccc1-c1cccc(-c2nc(C(=O)Nc3nccs3)cc3c2[C@@H](CCO)N(C(C)=O)C3)c1 | 5 | -69
C[C@@H]1CN([C@H](C)CO)C(=O)c2cc(NC(=O)C3CCCCC3)ccc2O[C@@H](C)CCCCO[C@H]1CN(C)C(=O)Nc1ccc(C(F)(F)F)cc1 | 5 | -68
CCC(=O)N1[C@H](CO)[C@H](c2ccc(C3=CCCCC3)cc2)[C@@H]1CNC1CCCC1 | 17 | -76
CO[C@@H]1CN(C)C(=O)c2cc(NC(=O)Nc3cccc(Cl)c3)ccc2OC[C@H](C)NC[C@H]1C | / | -79
C[C@@H]1CN([C@H](C)CO)C(=O)c2cccc(NC(=O)CCCCCC(=O)Nc3ccccc3N)c2O[C@H]1CN(C)S(=O)(=O)c1cccs1 | 2 | -48
C[C@H](CO)N1C[C@H](C)[C@@H](CN(C)Cc2ccc(Oc3ccccc3)cc2)Oc2c(NC(=O)CCCCCC(=O)Nc3ccccc3N)cccc2C1=O | -1 | -90*
COc1ccc(C#Cc2cccc(-c3nc(C(=O)N[C@@H]4CCN(Cc5ccccc5)C4)cc4c3[C@H](CCO)N(S(=O)C(C)(C)C)C4)c2)cc1OC (stereo not given in full) | -3 | -84*
COc1ccc(NC(=O)N(C)C[C@@H]2Oc3ncc(-c4cccnc4)cc3C(=O)N([C@@H](C)CO)C[C@H]2C)cc1 | 0 | 30
C[C@H]1CN([C@@H](C)CO)C(=O)c2cccc(NC(=O)Nc3cccc4ccccc34)c2O[C@H]1CN(C)C(=O)NC1CCCCC1 | -5 | -85*
O=C(C[C@H]1CC[C@H]2[C@@H](COC[C@H](O)CN2Cc2ccc(Oc3ccccc3)cc2)O1)Nc1nccs1 | 11 | -52
OC[C@@H]1[C@H](c2ccc(C3=CCCC3)cc2)[C@@H](CNC2CCCC2)N1CC1CC1 | 42 | -91*
CO[C@@H]1CN(C)C(=O)c2cc(NC(=O)c3ccccc3F)ccc2OC[C@H](C)N(C(=O)c2ccccc2F)C[C@@H]1C | / | -83*
C[C@@H]1CN([C@@H](C)CO)C(=O)c2cc(NC(=O)Nc3ccc(C(F)(F)F)cc3)ccc2O[C@@H]1CN(C)CC1CCCCC1 | 31 | -83*

Source: PubChem BioAssay
